Records with an inconclusive call do not appear. Unmarked numbers belong to inactive results. The source made the active and inactive calls. Calls come from the whole dose curve; as a rule, active = well fitted curve in the direction sought with a large enough effect in the repeat runs; inconclusive = weak or mixed curves; inactive = no such curve, though single readings can be large; an effect the other way counts as inactive or inconclusive.

The text below walks through data of PubChem BioAssay (Tox21).
% is set by controls: 0 for no effect and ±100 for the full control effect.
Note: nearly all actives have a fitted effect of over 50% in size.

Cytochrome P450 1A2 (Homo sapiens), sequence (P05177 whole entry, looked up): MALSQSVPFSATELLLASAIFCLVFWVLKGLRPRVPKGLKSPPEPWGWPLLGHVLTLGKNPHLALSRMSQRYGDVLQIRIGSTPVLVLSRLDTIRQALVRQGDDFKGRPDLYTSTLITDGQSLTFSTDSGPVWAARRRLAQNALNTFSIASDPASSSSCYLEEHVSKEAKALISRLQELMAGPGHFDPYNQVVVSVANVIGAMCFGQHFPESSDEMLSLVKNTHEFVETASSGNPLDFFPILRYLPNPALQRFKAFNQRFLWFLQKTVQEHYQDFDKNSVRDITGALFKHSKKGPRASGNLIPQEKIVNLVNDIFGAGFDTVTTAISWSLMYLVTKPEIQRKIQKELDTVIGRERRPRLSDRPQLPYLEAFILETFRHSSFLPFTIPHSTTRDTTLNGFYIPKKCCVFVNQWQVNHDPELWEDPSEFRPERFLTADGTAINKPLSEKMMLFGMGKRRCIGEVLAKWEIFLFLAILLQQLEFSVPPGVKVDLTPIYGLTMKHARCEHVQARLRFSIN

One assay deals with Cytochrome P450 1A2 (Homo sapiens) (UniProt P05177). Description: Cytochrome P450 Family 1 Subfamily A Member 2 (CYP1A2) small molecule antagonists: luciferase reporter qHTS assay (AID 1671199). Note: potency is the fitted concentration of half-maximal effect. The following applies: P450-Glo CYP1A2 enzyme, luciferin luminescence, 1 h; series mostly up to 53 µM; activity change, negative = inhibition: at the top concentration. In a few lines:
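Read-out is luminescence from luciferin detection reagent (20 min) proportional to CYP1A2 activity; compounds in DMSO preincubated 10 min with enzyme and proluciferin substrate, then NADPH regeneration solution, 1 h, room temperature.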
For orientation: In a reporter assay the amount or activity of a reporter protein is the signal.
With `CC1COc2ccccc2N1` (configuration not stated), the Potency is 31.7 µM (active).

With `Cc1cccc(C)c1OCC(C)N` (configuration not stated), the Potency is 1.62 µM (active).

Turning to `CCCCN`, the “activity change, negative = inhibition” value was -25.9%.

As for `CC[C@H](C)C(=O)O[C@H]1C[C@H](O)C=C2C=C[C@H](C)[C@H](CC[C@@H](O)C[C@@H](O)CC(=O)O)[C@H]21`, the “activity change, negative = inhibition” value was -11.2% [at 115 µM].

As for `CCNC(=O)C1CC(C)CCC1C(C)C` (configuration not stated), the “activity change, negative = inhibition” value was -27.7% [at 115 µM].

Turning to `CCCCCCCC/C=C\CCCCCCCC(=O)OCCCC`, the “activity change, negative = inhibition” value is -17.7% [at 23.6 µM].

With `CC(C)(C)OC(=O)c1ccc(O)cc1`, the Potency was 31.7 µM (active).

Turning to `COc1cc(NS(=O)(=O)c2ccc(N)cc2)nc(OC)n1`, the “activity change, negative = inhibition” value was 0.281%.

With `CN1C(C)(C)CCCC1(C)C`, the “activity change, negative = inhibition” value was 14.4%.

Consider `C[C@@H]1O[C@@H](O[C@@H]2[C@@H](O)[C@H](OCCc3ccc(O)c(O)c3)O[C@H](CO[C@@H]3O[C@H](CO)[C@@H](O)[C@H](O)[C@H]3O)[C@H]2OC(=O)/C=C/c2ccc(O)c(O)c2)[C@H](O)[C@H](O)[C@H]1O`, for which the “activity change, negative = inhibition” value is -9.71% [at 115 µM].

For `CC(C)C(=O)OCCc1ccccc1`, the “activity change, negative = inhibition” value was -28.7% [at 115 µM].

As for `COc1ccc(-c2cc(=O)c3c(O)cc(O[C@@H]4O[C@H](CO[C@@H]5O[C@@H](C)[C@H](O)[C@@H](O)[C@H]5O)[C@@H](O)[C@H](O)[C@H]4O)cc3o2)cc1O`, the “activity change, negative = inhibition” value is -7.57%.

For the compound `CCN(C)C(=O)Oc1cccc([C@H](C)N(C)C)c1`, the “activity change, negative = inhibition” value was -14%.

Take `CC(CC=O)CCCC(C)(C)O` (configuration not stated): the “activity change, negative = inhibition” value was -24.8% [at 115 µM].

Take `COCCc1ccc(OCC2CO2)cc1` (configuration not stated): the “activity change, negative = inhibition” value is -11%.

Consider `C[C@H](N)[C@H](O)c1cccc(O)c1`, for which the “activity change, negative = inhibition” value is 10.2%.

In the case of `Cc1c(I)c(=O)n(-c2ccccc2)n1C`, the “activity change, negative = inhibition” value is -21.3%.

Consider `Nc1ccc(S(=O)(=O)Nc2ccc(Cl)nn2)cc1`, for which the “activity change, negative = inhibition” value is 15.6%.

For the compound `CCCCCCCCC(=O)Cl`, the Potency was 64 µM (active).

`Cc1ccccc1OCC(O)CO` (configuration not stated): the Potency was 27.5 µM (active).

For `Oc1cn2c(n1)Nc1ccc(Cl)c(Cl)c1C2`, the Potency is 2.81 µM (active).

As to `Brc1ccc(-c2ccccc2)cc1`, the Potency is 6.31 µM (active).

For `CCO[Si](CCCS)(OCC)OCC`, the “activity change, negative = inhibition” value was -25.7% [at 115 µM].

In the next assay the target is Voltage-gated inwardly rectifying potassium channel KCNH2 (Homo sapiens) (UniProt Q12809). Put plainly: Human Ether-a-go-go-Related Gene (hERG) channel small molecule antagonists: fluorescence cell-based qHTS assay (AID 1671200).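 Note: hERG-expressing U2OS cells given a thallium stimulus after FluxOR II dye loading.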 The following applies: hERG-U2OS cells, FluxOR thallium flux fluorescence; series mostly up to 76.8 µM; activity change, negative = inhibition: at the top concentration. In a few lines: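 Quantitative HTS in hERG-U2OS cells: thallium entry through the channel reports activity, read as continuous 480/540 nm fluorescence over 2 min after stimulus addition.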
Voltage-gated inwardly rectifying potassium channel KCNH2 (Homo sapiens), sequence (Q12809 whole entry, looked up): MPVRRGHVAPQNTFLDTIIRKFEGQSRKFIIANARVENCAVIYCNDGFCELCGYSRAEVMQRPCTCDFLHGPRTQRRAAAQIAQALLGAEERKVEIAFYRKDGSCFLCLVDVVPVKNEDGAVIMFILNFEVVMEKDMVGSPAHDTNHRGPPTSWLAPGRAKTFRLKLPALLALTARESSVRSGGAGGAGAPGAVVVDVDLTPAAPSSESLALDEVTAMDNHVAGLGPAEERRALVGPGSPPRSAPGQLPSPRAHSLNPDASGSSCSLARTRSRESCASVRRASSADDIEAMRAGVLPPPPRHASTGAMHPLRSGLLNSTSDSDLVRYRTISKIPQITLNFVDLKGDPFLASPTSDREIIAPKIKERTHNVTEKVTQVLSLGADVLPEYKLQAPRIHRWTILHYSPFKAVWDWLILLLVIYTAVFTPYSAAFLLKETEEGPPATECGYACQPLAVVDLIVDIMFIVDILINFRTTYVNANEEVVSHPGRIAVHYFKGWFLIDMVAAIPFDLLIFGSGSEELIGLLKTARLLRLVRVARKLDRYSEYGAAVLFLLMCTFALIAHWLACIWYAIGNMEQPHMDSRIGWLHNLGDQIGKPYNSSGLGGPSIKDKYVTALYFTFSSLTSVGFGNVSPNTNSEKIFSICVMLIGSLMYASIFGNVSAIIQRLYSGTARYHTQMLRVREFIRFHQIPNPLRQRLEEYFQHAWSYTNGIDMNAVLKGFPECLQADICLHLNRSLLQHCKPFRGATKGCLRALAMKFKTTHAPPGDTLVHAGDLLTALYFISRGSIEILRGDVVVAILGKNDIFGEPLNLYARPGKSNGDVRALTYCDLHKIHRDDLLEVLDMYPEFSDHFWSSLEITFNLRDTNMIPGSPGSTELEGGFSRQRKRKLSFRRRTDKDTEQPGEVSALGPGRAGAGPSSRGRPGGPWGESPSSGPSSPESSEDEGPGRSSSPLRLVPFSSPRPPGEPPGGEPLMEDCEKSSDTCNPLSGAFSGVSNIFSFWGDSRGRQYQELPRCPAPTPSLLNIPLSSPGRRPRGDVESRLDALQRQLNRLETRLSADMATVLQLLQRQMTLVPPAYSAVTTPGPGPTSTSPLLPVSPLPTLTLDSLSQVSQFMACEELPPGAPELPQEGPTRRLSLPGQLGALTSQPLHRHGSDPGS
In general terms: hERG is a cardiac potassium channel; its block is linked to QT prolongation.
In the case of `CC(C)(C)c1n[nH]c(=S)n(N)c1=O`, the “activity change, negative = inhibition” value was -1.55%.

As for `CC1COc2ccccc2N1` (configuration not stated), the “activity change, negative = inhibition” value was 4.27%.

As for `Cc1cccc(C)c1OCC(C)N` (configuration not stated), the “activity change, negative = inhibition” value is -1.58% [at 35.3 µM].

In the case of `NCCN1CCOCC1`, the “activity change, negative = inhibition” value is 1.55%.

Turning to `CCCCNc1ccc(C(=O)OCCN(C)C)cc1`, the “activity change, negative = inhibition” value was 0.348% [at 35.3 µM].

Consider `CC[C@H](C)C(=O)O[C@H]1C[C@H](O)C=C2C=C[C@H](C)[C@H](CC[C@@H](O)C[C@@H](O)CC(=O)O)[C@H]21`, for which the “activity change, negative = inhibition” value is 1.56%.

For `CCNC(=O)C1CC(C)CCC1C(C)C` (configuration not stated), the “activity change, negative = inhibition” value is -6.31%.

On to `CCCCCCCC/C=C\CCCCCCCC(=O)OCCCC`, for which the activity change, negative = inhibition is -0.621% [at 15.8 µM].

As for `Nc1ccc([N+](=O)[O-])c(N)c1`, the “activity change, negative = inhibition” value was 0.591%.

For the compound `COc1cc(NS(=O)(=O)c2ccc(N)cc2)nc(OC)n1`, the “activity change, negative = inhibition” value is -5.88% [at 35.3 µM].

Consider `CC(C(=O)O)c1ccc2c(c1)CC(=O)c1ccccc1S2` (configuration not stated), for which the “activity change, negative = inhibition” value was 1.97% [at 35.3 µM].

Turning to `CN1C(C)(C)CCCC1(C)C`, the “activity change, negative = inhibition” value is -0.0865% [at 35.3 µM].

With `C[C@@H]1O[C@@H](O[C@@H]2[C@@H](O)[C@H](OCCc3ccc(O)c(O)c3)O[C@H](CO[C@@H]3O[C@H](CO)[C@@H](O)[C@H](O)[C@H]3O)[C@H]2OC(=O)/C=C/c2ccc(O)c(O)c2)[C@H](O)[C@H](O)[C@H]1O`, the “activity change, negative = inhibition” value was -3.82%.

Consider `COCCOC(=O)C1=C(C)NC(C)=C(C(=O)OC(C)C)C1c1cccc([N+](=O)[O-])c1` (configuration not stated), for which the “activity change, negative = inhibition” value is 2.22% [at 35.3 µM].

In the case of `COc1ccc(-c2cc(=O)c3c(O)cc(O[C@@H]4O[C@H](CO[C@@H]5O[C@@H](C)[C@H](O)[C@@H](O)[C@H]5O)[C@@H](O)[C@H](O)[C@H]4O)cc3o2)cc1O`, the “activity change, negative = inhibition” value was 2.94% [at 35.3 µM].

Take `CCN(C)C(=O)Oc1cccc([C@H](C)N(C)C)c1`: the “activity change, negative = inhibition” value is 5% [at 35.3 µM].

In the case of `CC(CC=O)CCCC(C)(C)O` (configuration not stated), the “activity change, negative = inhibition” value is -3.64%.

`COCCc1ccc(OCC2CO2)cc1` (configuration not stated): the “activity change, negative = inhibition” value was 1.58% [at 35.3 µM].

Take `N[C@@H](CCC(=O)N[C@@H](CS)C(=O)NCC(=O)O)C(=O)O`: the activity change, negative = inhibition is 7.2% [at 15.8 µM].

As for `Cc1c(I)c(=O)n(-c2ccccc2)n1C`, the “activity change, negative = inhibition” value is -3.25% [at 35.3 µM].

For the compound `Cc1cc(NC(=O)C2=C(O)c3ccccc3S(=O)(=O)N2C)no1`, the “activity change, negative = inhibition” value was -2.56% [at 35.3 µM].

On to `OCCN(CCO)c1cccc(Cl)c1`, for which the “activity change, negative = inhibition” value was 0.138%.

`CC(CN)CC(C)(C)CCN` (configuration not stated): the “activity change, negative = inhibition” value was 2.83% [at 200 µM].

As to `Cc1ccccc1OCC(O)CO` (configuration not stated), the “activity change, negative = inhibition” value was 12.5% [at 35.3 µM].

On to `Oc1cn2c(n1)Nc1ccc(Cl)c(Cl)c1C2`, for which the activity change, negative = inhibition is -1.03% [at 15.8 µM].

Take `Brc1ccc(-c2ccccc2)cc1`: the “activity change, negative = inhibition” value was -24.9%.

As to `CCO[Si](CCCS)(OCC)OCC`, the “activity change, negative = inhibition” value was 5.69%.

Regarding `CC1=C(C(=O)O)N2C(=O)[C@@H](NC(=O)[C@H](N)c3ccc(O)cc3)[C@H]2SC1`, the “activity change, negative = inhibition” value is 2.46% [at 35.3 µM].

For the compound `O=C(NCC(O)CO)c1c(I)c(C(=O)NCC(O)CO)c(I)c(N(CCO)C(=O)CO)c1I` (configuration not stated), the “activity change, negative = inhibition” value is 1.79% [at 35.3 µM].
